Source: PubChem
VP16 counter: Gal4-VP16 reporter inhibition counter-screen; Drosophila S2 Gal4-VP16 UAS-luciferase, luminescence, 20 h; Potency, µM (highest dose often 53.6 µM), for the others: at the highest dose activity, negative = inhibition, most hits filed as inhibitors; hit rate 3.5% among 310,000;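 further: Gal4-VP16 expression switched on by copper sulfate through the metallothionein promoter; nearly all actives have a fitted effect of over 50% in size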
ALDH1A1 inh: inhibitors of human aldehyde dehydrogenase 1A1 | P00352 | Purified ALDH1A1, NADH fluorescence, propionaldehyde substrate | Potency, µM (doses to about 75.3 µM), for inactives: at the top dose activity, negative = inhibition, usual class: inhibitors | hit rate 7.3% among 220,000 | AID 1030; active means well fitted inhibition curve with a large enough effect, not every such curve was filed as active; inconclusive means small, poorly fitted or top-dose-only effect, or another doubt; inactive means no such curve, though single readings can be large or run the other way;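 further: plate controls were no enzyme wells and a reference inhibitor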
Target sequence (P00352 whole entry, looked up): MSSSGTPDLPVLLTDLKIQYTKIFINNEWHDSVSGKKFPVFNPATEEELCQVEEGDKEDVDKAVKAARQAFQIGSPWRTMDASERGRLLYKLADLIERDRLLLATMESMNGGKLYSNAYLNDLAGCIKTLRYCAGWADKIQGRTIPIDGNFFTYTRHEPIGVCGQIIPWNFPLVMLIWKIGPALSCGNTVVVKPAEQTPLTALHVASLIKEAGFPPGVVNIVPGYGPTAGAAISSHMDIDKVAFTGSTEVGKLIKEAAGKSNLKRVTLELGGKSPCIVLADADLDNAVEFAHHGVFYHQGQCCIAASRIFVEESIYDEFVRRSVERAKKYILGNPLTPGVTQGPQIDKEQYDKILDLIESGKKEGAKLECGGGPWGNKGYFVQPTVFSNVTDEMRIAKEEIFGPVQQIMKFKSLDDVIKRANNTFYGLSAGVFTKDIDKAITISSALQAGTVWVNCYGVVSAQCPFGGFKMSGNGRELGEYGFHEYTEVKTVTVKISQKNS
PLK1 PBD inh: blocks phosphopeptide binding to human PLK1 polo-box domain | P53350 | Plk1 PBD binding of FITC phosphopeptide, fluorescence polarization | Potency, µM, for the others: max response, negative = inhibition, actives largely listed as inhibitors | hit rate 2.8% among 360,000 | AID 720504; further: series mostly up to about 57 µM; nearly all actives have a fitted effect of over 65% in size
RORgamma inh: inhibitors of mouse ROR gamma transcriptional activity | Potency, µM (titrated, usually from 53.6 µM), without a hit: at the top dose activity change, negative = inhibition, actives largely listed as inhibitors | hit rate 5.4% among 310,000 | P51450 | Drosophila S2 Gal4-RORgamma UAS-luciferase reporter, 20 h; further: nearly all actives have a fitted effect of over 60% in size
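Stable Schneider cell line, Gal4 DNA-binding domain fused to ROR gamma, UAS-luciferase. Cmpd 1 hr RT → CuSO4 700 uM final → 20 hr RT → luciferase reagent 10 min → luminescence.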
Sfp inh: Sfp phosphopantetheinyl transferase inhibition; Biochemical Sfp PPTase activity, qHTS; Potency, µM, without a hit: largest response in the series, negative = inhibition, actives largely listed as inhibitors; hit rate 3.5% among 310,000;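 further: the enzyme is Sfp with the accession as filed and its product quenches rhodamine fluorescence; 0% = enzyme reaction without inhibitor and -100% = no enzyme wells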
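After 15 min at room temperature with compound, 15 nM Sfp received 5 uM rhodamine-CoA plus 12.5 uM BHQ-2-ybbR (50 mM Hepes pH 7.6, 10 mM MgCl2). Rate came from the fluorescence difference over 30 min, ex 525/em 598 nm.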
* = called active by the depositor; ? = inconclusive; . = not tested or not shown; [ ] = remark or other dose. This is a sample that favours compounds with a hit; in the whole collection about 12% have one here. Unless noted, the call rests on the fitted dose curve; in most records, active means well fitted curve in the direction sought with a large enough effect; inconclusive means small, poorly fitted or top-dose-only effect, or another doubt; inactive means no such curve, though single readings can be large; an effect the other way counts as inactive or inconclusive. Unless noted, on the % scale 0 is the no-effect control and ±100 the full control effect; potency means the concentration at half of the fitted maximal effect.

SMILES	VP16 counter	ALDH1A1 inh	PLK1 PBD inh	RORgamma inh	Sfp inh
O=C1[C@H]2[C@H]3[C@H](O)[C@H](O)C/C(=N/OC[C@@H](O)COCc4ccco4)[C@@H]3CC[C@@H]2C(=O)N1Cc1ccccc1	-1%[10 µM]	-9%[13.5 µM]	.	8%[10 µM]	17%
Cc1cc(-c2n[nH]c(=S)n2Cc2ccco2)n(C)n1	?	?	-11%	?	50µM*
NC(=O)Oc1ccc(Cc2ccccc2)cc1	5%	.	.	22%	13%
CCCCCn1c(CN(C)Cc2ccccc2)nc2c1c(=O)n(C)c(=O)n2C	-18%	10µM*	-4%	-6%	5%
Cc1ccc(OC2C(O)COC2/C=C/C#Cc2ccc(C(C)(C)C)cc2)cc1 (stereo not given)	7%[10 µM]	1%[13.5 µM]	.	5%[10 µM]	-3%
CCN(C(=S)Nc1cccc(C)c1)c1ccccc1	?	-2%	-13%	16µM*	-19%
O=C(NCc1cccnc1)NC1CC(=O)N(c2ccc3c(c2)OCCO3)C1 (stereo not given)	0%	7%	-6%	-7%	10%
O=C(NC(Nc1nc2ccc([N+](=O)[O-])cc2s1)(C(F)(F)F)C(F)(F)F)c1ccccc1Cl	0.89µM*	?	9%	6.3µM*	28%
CC(C)(C)c1csc(NC(=O)CCS(=O)(=O)c2ccc(F)cc2)n1	.	.	1%	.	.
Cc1ccccc1N/C(=C(/C(Cl)=C(Cl)Cl)[N+](=O)[O-])n1nnc2ccccc21	11%	14µM*	?	-8%	-4%
O=C(N/N=C1\CC2CC=CC12)c1ccccc1Cl (stereo not given)	11%	-6%	-2%	-99%	11%
CNC(=S)N/N=C/c1ccccc1OCC(=O)O	0%	.	?	-31%	20µM*
O=C(CCl)NC(Cc1ccccc1)c1ccccc1 (stereo not given)	6%	1.4µM*	-1%	2%	11%
CC1=NN(c2nc(-c3ccc(F)cc3)cs2)C(=O)C1	-8%	1%	-10%	13µM*	21%
C=CCC(Nc1ccc(OC)cc1)C(=O)OCC (stereo not given)	-1%	6%	.	14%	4%
CCS(=O)(=O)c1ccc(N=Nc2ccc(O)c3ncccc23)c(OC)c1	16µM*	1%	-1%	7.1µM*	-6%
CC(=O)OC1C(N2CCCCC2)c2c(ccc(/C=C/C(=O)N3CCCCC3)c2O)OC1(C)C (stereo not given)	1.3µM*	7%	-14%	?	2%
COc1ccc(CNC(=O)C(=O)NCCC2CCCCN2S(=O)(=O)c2cccs2)cc1 (stereo not given)	.	.	-5%	.	.
COc1ccccc1NCC(=O)N/N=C/C=C/c1ccccc1	?	14µM*	-8%	?	-19%
Cc1cc(C(=O)Nc2ccc(Nc3ccccc3)cc2)ccc1[N+](=O)[O-]	-15%	.	3.4µM*	?	20%
COc1cccc(NS(=O)(=O)c2ccc3c(c2)n(C)c(=O)c(=O)n3C)c1	-17%	?	-4%	25%	20%
COc1cccc(C(=O)NC(=S)Nc2nnn(C)n2)c1	11µM*	22µM*	-8%	8.9µM*	50µM*
Oc1ccc2cccnc2c1	-5%	24%	27µM*	5%	0%
Nc1nc(Nc2ccccc2)sc1C(=O)c1ccccc1	?	.	-15%	-33%	-4%
COC(=O)Cn1ncn2c(cc3oc(C)cc32)c1=O	-5%	-2%	0%	1%	56µM*
SMILES	VP16 counter	ALDH1A1 inh	PLK1 PBD inh	RORgamma inh	Sfp inh
CCOC(=O)Cc1csc(NC(=O)Cn2cnc3c2c(=O)n(C)c(=O)n3C)n1	4%	3%	12µM*	15%	-3%
O=C(c1ccoc1)N1CCN(c2cc(-c3ccccc3)nc3cc(-c4ccc(Br)cc4)nn23)CC1	.	.	-23%	.	.
CS(=O)(=O)c1nc(-c2ccccc2)cc(-c2ccccc2)c1C#N	?	?	-7%	10µM*	16%
CSc1cccc(NC(=S)N(Cc2ccc(C)cc2)Cc2ccccn2)c1	-10%	-9%	-1%	13µM*	12%
COc1cc(NCCCCCCCN)c2ncccc2c1	?	3.5µM*	-7%	1.6µM*	?
Oc1ccc(Br)cc1-c1ccn[nH]1	6.3µM*	0%	-1%	2.8µM*	20%
CCCCOCCCNC(=O)C[C@@H]1C[C@@]2(C(=O)OC)CCCCC=C2N(Cc2cccc3ccccc23)C1=O	.	.	-9%	.	.
O=C(CSc1nc2ccccc2c(=O)n1CC1CCCO1)NCc1ccc2c(c1)OCO2 (stereo not given)	8%	?	27µM*	-7%	13%
N=c1c2c(-c3ccccc3)c(-c3ccccc3)n(Cc3ccco3)c2ncn1CCO	-12%	5%	7%	-10%	-7%
CCCCn1c(N)c(N(Cc2ccccc2)C(=O)COc2ccccc2F)c(=O)[nH]c1=O	.	.	-8%	.	.
Cc1cc2c(N=O)c(NO)ccc2[nH]1	3.2µM*	-4%	-20%	5µM*	11%
CC(=O)Nc1ccc(-c2ccnc3c2CC(C)(C(=O)Nc2ccc4c(c2)OCO4)O3)cc1 (stereo not given)	.	.	-2%	.	.
Cc1c(-c2ccccc2)nc(N)c(C#N)c1-c1ccco1	?	?	-6%	8%	14µM*
CN1C/C(=C/c2cccnc2)C(=O)/C(=C/c2cccnc2)C1	2.8µM*	1%	-13%	5.6µM*	-9%
O=C(NCC(NS(=O)(=O)OCC(Cl)(Cl)Cl)c1ccccc1)C(F)(F)F (stereo not given)	-15%	.	-7%	14%	15%
Cc1cc(C)n(CC(=O)N/N=C/c2cc(Br)cc([N+](=O)[O-])c2O)n1	0.89µM*	20µM*	-10%	0.63µM*	23%
CC(=O)NCCNc1nc(-c2ccccc2CN(C)C)nc2ccccc12	1%	-3%	.	-12%	1%
Cc1cccc(CC(Cc2nc3ccccc3[nH]2)c2nc3ccccc3[nH]2)c1 (stereo not given)	-7%[0.365 µM]	4%	-7%	?	40µM*
CCn1ccnc1CN(C)Cc1cn(-c2cc(C)ccc2C)nc1-c1ccccc1	-3%	28µM*	-10%	4%	?
Cc1oc2c(c1C(=O)N1CCC(C)CC1)C(=O)c1ccccc1C2=O	?	?	-2%	7.9µM*	-22%
O=C(NC1CCCc2ccccc21)C1CCN(C(=O)c2sccc2-n2cccc2)CC1 (stereo not given)	0%	1µM*	-9%	0%	12%
COc1cc(CO)ccc1OCC(=O)N1CCc2ccccc21	?	.	-3%	2.5µM*	18%
COc1ccc(/C=N/NC(=O)c2cccnc2)c(C(=O)O)c1OC	4%	.	3%	2%	7%
COc1ccc(CNc2nc(-c3cccnc3)nc3ccccc23)c(OC)c1	7%	-6%	.	32%	-25%
Cn1c(NC(=O)c2ccccc2NC(=O)C(C)(C)C)nc2ccccc21	11µM*	-1%	-1%	10µM*	1%
COc1ccc(-c2csc(N3N=C(C)C(C)C3=O)n2)cc1 (stereo not given)	?	?	-9%	8.9µM*	21%
CCN1CCN(c2nc3ccccc3nc2NS(=O)(=O)c2ccc(NC(C)=O)cc2)CC1	-4%	.	-9%	10%	9%
C=C(C)COc1ccc2c(c1)CCC1C2CC[C@]2(C)C(=O)/C(=N/O)CC12 (stereo not given in full)	.	7%[13.5 µM]	.	.	.
CCOc1cc(N2CCOCC2)c(OCC)cc1NC(=O)CN1C(=O)NC2(CCCCC2C)C1=O (stereo not given)	.	.	0%	.	.
CC(=O)Nc1cccc(C(=O)Nc2cc(C(F)(F)F)ccc2-n2cncn2)c1	.	.	-7%	.	.
